Reference: the supplement of paper PMC6555819

Experiments:
Experiment in all cases: PBM binding z-score (relative to random genomic background probes); higher = stronger binding; sequences stand for … in GC…GCGATTGACAGCGTAGAATGAAGG
[1] = test system: FXR:RXRa (NR concentration 270 nM, RXRa partner concentration 90 nM)
Summary of the method: (§1)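 Antibodies against each partner of ligand-free nuclear receptor dimers (one per run) detected binding on custom Agilent 4×180K protein-binding microarrays after 1 h incubation. The double-stranded probes had 34-nt variable regions carrying direct-repeat seeds, single-nucleotide variants, half-site ablations and random human genomic background sequences. Binding z-scores, from regression-normalized fluorescence, use the random background probes as reference.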

[2] = test system: LXRa:RXRa (NR concentration 270 nM, RXRa partner concentration 90 nM)
Summary of the method: as §1

[3] = test system: LXRa homodimer (NR concentration 270 nM)
Summary of the method: as §1

[4] = test system: LXRb:RXRa (NR concentration 270 nM, RXRa partner concentration 90 nM)
Summary of the method: as §1

[5] = test system: LXRb homodimer (NR concentration 270 nM)
Summary of the method: as §1

[6] = test system: PPARg:RXRa (NR concentration 180 nM, RXRa partner concentration 90 nM)
Summary of the method: as §1

[7] = test system: PPARg:RXRa 270nM:90nM, anti-RXR (NR concentration 270 nM, RXRa partner concentration 90 nM)
Summary of the method: as §1

[8] = test system: PPARg:RXRa 30nM:10nM, anti-RXR (NR concentration 30 nM, RXRa partner concentration 10 nM)
Summary of the method: as §1

[9] = test system: PPARg:RXRa 90nM:30nM, anti-RXR (NR concentration 90 nM, RXRa partner concentration 30 nM)
Summary of the method: as §1

TAGCCTCGGTCATTGGGCCAGTATAGTACGCATC gave a PBM binding z-score [1] of 0.733, a PBM binding z-score [2] of 0.704 and a PBM binding z-score [3] of 0.605. It also gave a PBM binding z-score [4] of 0.0326, a PBM binding z-score [5] of -0.0168 and a PBM binding z-score [6] of 0.597. It also gave a PBM binding z-score [7] of 0.0656, a PBM binding z-score [8] of -0.712 and a PBM binding z-score [9] of -0.209.

Sequence CAAACTAGGTCACGAAAGGTCAAAGTGGAATGAC has a PBM binding z-score [1] of 7.59, a PBM binding z-score [2] of 8.25 and a PBM binding z-score [3] of 7.92. It also gave a PBM binding z-score [4] of 7.19, a PBM binding z-score [5] of 2.79 and a PBM binding z-score [6] of 10.6. For the same sequence, the PBM binding z-score [7] was 8.11, the PBM binding z-score [8] was 7.1 and the PBM binding z-score [9] was 8.54.

In the case of CCTACTGGGCCAACAAGGTCATTGATGCCGATAA, the PBM binding z-score [1] is reported as 2.09, the PBM binding z-score [2] is reported as 2.49 and the PBM binding z-score [3] is reported as 1.44. For the same sequence, the PBM binding z-score [4] was 2.45, the PBM binding z-score [5] was -0.582 and the PBM binding z-score [6] was 3.23. The PBM binding z-score [7] was 3.3, the PBM binding z-score [8] was 0.856 and the PBM binding z-score [9] was 2.31.

Work on AGAATGAGGTTACCAGAGATCAGGGAAACGCTTG yielded a PBM binding z-score [1] of 2.17, a PBM binding z-score [2] of 6.18 and a PBM binding z-score [3] of -0.181. The PBM binding z-score [4] was 3.62, the PBM binding z-score [5] was -0.177 and the PBM binding z-score [6] was 2.77. The PBM binding z-score [7] was 2.74, the PBM binding z-score [8] was 0.897 and the PBM binding z-score [9] was 1.85.

With CCTACTGGGCCATTGAGAGGTCATTGATCATATG the PBM binding z-score [1] was 1.94, the PBM binding z-score [2] was 3.79 and the PBM binding z-score [3] was 6.21. The PBM binding z-score [4] was 3.34, the PBM binding z-score [5] was 0.0421 and the PBM binding z-score [6] was 1.83. The PBM binding z-score [7] was 2.82, the PBM binding z-score [8] was 0.314 and the PBM binding z-score [9] was 1.68.

TAGCCTAGGTTATGCGGGCCAGTATAGTGTCGGC showed a PBM binding z-score [1] of -0.487, a PBM binding z-score [2] of -0.497 and a PBM binding z-score [3] of -0.618. The PBM binding z-score [4] was -0.71, the PBM binding z-score [5] was -1.29 and the PBM binding z-score [6] was 0.00764. The PBM binding z-score [7] was -0.446, the PBM binding z-score [8] was -0.658 and the PBM binding z-score [9] was -0.569.

TAGCCTAGGTCATTGTGCCAGTATAGTACGCATC was tested, and the PBM binding z-score [1] was 4.04, the PBM binding z-score [2] was 3.2 and the PBM binding z-score [3] was 1.08. For the same sequence, the PBM binding z-score [4] was 2.51, the PBM binding z-score [5] was 0.948 and the PBM binding z-score [6] was 2.89. It also gave a PBM binding z-score [7] of 2.79, a PBM binding z-score [8] of 0.475 and a PBM binding z-score [9] of 2.19.

For AGATTGAGGTTACCAAAGATCAGGGAAACGCTTG, the PBM binding z-score [1] was 2.33, the PBM binding z-score [2] was 6.22 and the PBM binding z-score [3] was 0.108. The PBM binding z-score [4] was 3.17, the PBM binding z-score [5] was -0.201 and the PBM binding z-score [6] was 2.04. It also gave a PBM binding z-score [7] of 2.22, a PBM binding z-score [8] of 0.623 and a PBM binding z-score [9] of 1.49.

For CGTCCAAGGTCAAAGGTCAGGGAAGAGATGACGG, the PBM binding z-score [1] was 8.68, the PBM binding z-score [2] was 6.78 and the PBM binding z-score [3] was 3.32. For the same sequence, the PBM binding z-score [4] was 6.96, the PBM binding z-score [5] was 1.53 and the PBM binding z-score [6] was 11. The PBM binding z-score [7] was 9.03, the PBM binding z-score [8] was 8.32 and the PBM binding z-score [9] was 9.6.

CCTACTGGGCCATTCAGAGGTCATTGTTCATATG was tested, and the PBM binding z-score [1] was 2.55, the PBM binding z-score [2] was 4.4 and the PBM binding z-score [3] was 6.96. The PBM binding z-score [4] was 3.77, the PBM binding z-score [5] was 0.5 and the PBM binding z-score [6] was 1.98. It also gave a PBM binding z-score [7] of 3.18, a PBM binding z-score [8] of 0.535 and a PBM binding z-score [9] of 2.16.

Sequence CAAAATAGGTCAAGGTCAAAGTCGGTTTGTGCCA has a PBM binding z-score [1] of 7.38, a PBM binding z-score [2] of 5.98 and a PBM binding z-score [3] of 4.65. The PBM binding z-score [4] was 5.22, the PBM binding z-score [5] was 2.2 and the PBM binding z-score [6] was 8.81. The PBM binding z-score [7] was 7.46, the PBM binding z-score [8] was 5.59 and the PBM binding z-score [9] was 7.54.

In the case of CCTACTGGGCCAAAGGTCATTGACTCCAATGCTC, the PBM binding z-score [1] is reported as 5.27, the PBM binding z-score [2] is reported as 5.54 and the PBM binding z-score [3] is reported as 4.65. For the same sequence, the PBM binding z-score [4] was 5.25, the PBM binding z-score [5] was 0.543 and the PBM binding z-score [6] was 12.1. It also gave a PBM binding z-score [7] of 10.3, a PBM binding z-score [8] of 10.7 and a PBM binding z-score [9] of 11.4.

With CCTACTGGGCGATTCAGAGGTCATTGATCATATG the PBM binding z-score [1] was 2.02, the PBM binding z-score [2] was 3.68 and the PBM binding z-score [3] was 6.2. For the same sequence, the PBM binding z-score [4] was 3.09, the PBM binding z-score [5] was -0.0527 and the PBM binding z-score [6] was 0.564. The PBM binding z-score [7] was 1.87, the PBM binding z-score [8] was 0.13 and the PBM binding z-score [9] was 0.99.

With CCTTACGGGTCAGTGACAGGTTATAGCATTTGGA the PBM binding z-score [1] was 4.29, the PBM binding z-score [2] was 3.37 and the PBM binding z-score [3] was 0.351. For the same sequence, the PBM binding z-score [4] was 2.96, the PBM binding z-score [5] was -0.126 and the PBM binding z-score [6] was 1.94. The PBM binding z-score [7] was 2.4, the PBM binding z-score [8] was 0.815 and the PBM binding z-score [9] was 1.86.

Work on TCTCGGAGGACACGAAAAGTCAGAGCTCGACATC yielded a PBM binding z-score [1] of 0.557, a PBM binding z-score [2] of 0.0964 and a PBM binding z-score [3] of -0.301. For the same sequence, the PBM binding z-score [4] was -0.0523, the PBM binding z-score [5] was -0.795 and the PBM binding z-score [6] was 0.122. For the same sequence, the PBM binding z-score [7] was 1.13, the PBM binding z-score [8] was 2.15 and the PBM binding z-score [9] was 1.59.

Work on AATTCAGGGTCACTAGGCCAGAGTAGGTACGAAT yielded a PBM binding z-score [1] of 6.96, a PBM binding z-score [2] of 6.2 and a PBM binding z-score [3] of 1.95. The PBM binding z-score [4] was 4.99, the PBM binding z-score [5] was 1.68 and the PBM binding z-score [6] was 9.15. The PBM binding z-score [7] was 7.59, the PBM binding z-score [8] was 4.55 and the PBM binding z-score [9] was 6.76.
